Compound activity deposited in PubChem by The Scripps Research Institute Molecular Screening Center.
PME-1 primary – blocks human protein phosphatase methylesterase 1. Q9Y570. recombinant PME-1, FP-Rh probe fluorescence polarization. inhibition, % at 5.9 µM. actives 0.53% (n = 320,000). AID 2130;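 active = inhibition above the campaign mean of all compounds plus 3 SD, cut at about 26% in these data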;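 note: competitive labeling of PME-1 active site by serine hydrolase directed probe; 0% = PME-1 with DMSO and 100% = wells lacking PME-1 enzyme; inhibitors block probe labeling so polarization falls and inhibition rises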
LYPLA2 counter – counter-screen for PME1 inhibitors: inhibitors of human LYPLA2; O95372; recombinant LYPLA2, FP-Rh probe fluorescence polarization; inhibition, % at 5.9 µM; actives 0.38% (n = 320,000); AID 2177;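 active = inhibition above the screen-wide mean plus 3 SD, limit set per campaign, cut at about 26% in these data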;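 note: 0% = LYPLA2 with DMSO and 100% = wells lacking LYPLA2 enzyme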
PAD4 FP inh – PAD4 (human) enzyme inhibition; Q9UM07; recombinant PAD4, RCA probe fluorescence polarization; inhibition, % at 6.36 µM; actives 0.41% (n = 330,000);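 active = percent inhibition above a cutoff equal to the mean of all tested compounds plus 3 SD, cut at about 15% in these data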;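 note: 0% = PAD4 with RCA probe and DMSO and 100% = probe without PAD4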
Target sequence (Q9UM07 whole entry, looked up): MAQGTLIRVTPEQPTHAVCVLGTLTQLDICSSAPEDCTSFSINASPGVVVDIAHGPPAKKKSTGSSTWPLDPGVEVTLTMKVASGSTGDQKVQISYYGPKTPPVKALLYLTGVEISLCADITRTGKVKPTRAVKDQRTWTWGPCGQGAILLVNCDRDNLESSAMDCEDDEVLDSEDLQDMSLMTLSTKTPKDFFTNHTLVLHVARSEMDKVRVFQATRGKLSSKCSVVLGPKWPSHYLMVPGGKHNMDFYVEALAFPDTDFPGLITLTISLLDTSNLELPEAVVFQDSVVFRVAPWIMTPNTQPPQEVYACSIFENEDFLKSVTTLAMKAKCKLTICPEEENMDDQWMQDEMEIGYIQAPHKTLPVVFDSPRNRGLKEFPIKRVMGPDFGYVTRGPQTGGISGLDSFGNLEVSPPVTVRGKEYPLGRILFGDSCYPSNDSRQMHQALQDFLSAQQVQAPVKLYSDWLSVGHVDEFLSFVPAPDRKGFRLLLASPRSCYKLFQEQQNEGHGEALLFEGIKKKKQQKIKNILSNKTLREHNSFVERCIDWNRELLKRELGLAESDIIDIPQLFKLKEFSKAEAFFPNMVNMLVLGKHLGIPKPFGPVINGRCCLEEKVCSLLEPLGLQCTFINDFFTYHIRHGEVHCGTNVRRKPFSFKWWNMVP
GSTO1 inh – counter-screen for RBBP9 inhibitors: inhibitors of human GSTO1 | P78417 | recombinant GSTO1, activity-based probe fluorescence polarization | inhibition, % at 5.96 µM | actives 1.1% (n = 300,000) | AID 1974;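 active = inhibition above the campaign mean inhibition plus 3 SD, cut at about 35% in these data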;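 note: 0% = GSTO1-1 with DMSO and 100% = wells lacking GSTO1-1 enzyme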
LYPLA1 counter – blocks human lysophospholipase 1, a PME1 counter-screen; recombinant LYPLA1, FP-Rh probe fluorescence polarization; inhibition, % at 5.9 µM; actives 0.16% (n = 320,000); AID 2174;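 active = inhibition above the mean of all tested compounds plus 3 SD, set per campaign, cut at about 14% in these data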;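 note: inhibitors block serine hydrolase probe labeling of LYPLA1 so polarization falls; 0% = enzyme with DMSO and 100% = wells lacking LYPLA1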
Fam108B inh – Fam108B inhibition, counter-screen for RBBP9 inhibitors. recombinant Fam108B, FP-Rh probe fluorescence polarization. inhibition, % at 9.51 µM. actives 0.33% (n = 300,000). AID 1947;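 active = inhibition above the screen mean inhibition plus 3 SD, computed separately per campaign, cut at about 18% in these data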;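 note: inhibitors lower polarization as less probe binds the enzyme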
LYPLA2 confirm – counter-screen for PME1 inhibitors: confirmation of human LYPLA2 inhibitors; shares compounds with LYPLA2 counter; recombinant LYPLA2, FP-Rh probe fluorescence polarization; inhibition, % at 5.9 µM; actives 72% (n = 1,100);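 active = mean inhibition across replicates above the hit cutoff set in the primary screen, cut at about 26% in these data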;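 note: blocked labeling of the enzyme by serine hydrolase FP-Rh probe lowers polarization; 0% = enzyme with DMSO and 100% = wells lacking LYPLA2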
LYPLA2 gel ABPP – blocks human acyl-protein thioesterase 2 in gel ABPP; inhibition, % at 20 µM; actives 30% (n = 150); rhLYPLA2 in mouse brain proteome, gel ABPP FP-Rh; shares compounds with LYPLA2 counter; AID 652029;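 active = inhibition of LYPLA2 enzyme probe labeling above about 50%, limit read from the data; inactive = inhibition below that limit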;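 note: loss of FP-Rh probe labeling of the LYPLA2 gel band measured as band density; 0% = DMSO only control band and 100% = blank gel background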
Active calls of the source: *. This is a sample that favours compounds with a hit; in the whole collection about 1.8% have one here.

`Cc1cc(C(C)(C)C)c(O)c(C(C)(C)C)c1` gave PME-1 primary 0, LYPLA2 counter -5, PAD4 FP inh 0, GSTO1 inh 0, LYPLA1 counter -2 and Fam108B inh -1.
COc1cc2c(cc1OC)C1=NC(=O)CN1C(SCc1ccccc1)=N2 was read as PME-1 primary 0, LYPLA2 counter 8, PAD4 FP inh 6, GSTO1 inh 3, LYPLA1 counter 0 and Fam108B inh -3.
`CCN(C(=O)/C=C/c1ccc(OC)cc1)C1CCS(=O)(=O)C1` (centres undefined) gave PME-1 primary -3, LYPLA2 counter -2, PAD4 FP inh -2, GSTO1 inh 0, LYPLA1 counter 0 and Fam108B inh -1.
Screening COCCNC(=O)c1cc(-c2ccc(-c3ccccc3)cc2)nc2ccccc12 returned PME-1 primary -4, LYPLA2 counter -12, PAD4 FP inh -1, GSTO1 inh -9, LYPLA1 counter -7 and Fam108B inh -11.
`O=C(NCCNC(=O)c1cc(OCC(F)(F)F)ccc1OCC(F)(F)F)Nc1ccc(OC(F)(F)F)cc1` gave PME-1 primary -11, LYPLA2 counter 26*, PAD4 FP inh 1, GSTO1 inh -4, LYPLA1 counter 11, Fam108B inh -11 and LYPLA2 confirm 35*.
O=c1[nH]c(C2CCN(S(=O)(=O)c3ccc(C(F)(F)F)cc3)CC2)nc2c1nnn2Cc1cccc(F)c1 was read as PME-1 primary 12, LYPLA2 counter 1, PAD4 FP inh -3, GSTO1 inh 3, LYPLA1 counter -3 and Fam108B inh -3.
For Cc1ccnc(NC(=S)N2CCN(c3cccc(C(F)(F)F)c3)CC2)c1 the results were PME-1 primary 0, LYPLA2 counter 4, PAD4 FP inh -1, GSTO1 inh -2, LYPLA1 counter 2 and Fam108B inh 3.
O=C(Nc1ccc(N2CCN(C(=O)c3ccc(Cl)cc3)CC2)cc1)c1cccs1 was read as PME-1 primary 5, LYPLA2 counter 29*, PAD4 FP inh 0, GSTO1 inh 4, LYPLA1 counter -1, Fam108B inh 0 and LYPLA2 confirm 27*.
`CN(C)S(=O)(=O)c1cccc(NC(=O)c2cc(=O)[nH]c(=O)[nH]2)c1` gave PME-1 primary 5, LYPLA2 counter -3, PAD4 FP inh -1, GSTO1 inh 5, LYPLA1 counter -1 and Fam108B inh 3.
Screening CC(C)c1ccc(NC(=O)c2ccc3c(c2)C(=O)N(Cc2cccnc2)C3=O)cc1 returned PME-1 primary 8, LYPLA2 counter 51*, PAD4 FP inh -2, GSTO1 inh -1, LYPLA1 counter -1, Fam108B inh -4, LYPLA2 confirm 53* and LYPLA2 gel ABPP 26.
For COc1ccccc1C(=O)COC(=O)c1ccc(-n2cnnn2)cc1 the results were PME-1 primary 2, LYPLA2 counter 32*, PAD4 FP inh 7, GSTO1 inh 9, LYPLA1 counter 8, Fam108B inh 1 and LYPLA2 confirm 24.
Screening CCOc1ccccc1NC(=O)NC1CC2CCCC(C1)N2Cc1nnnn1CCc1ccccc1 (centres undefined) returned PME-1 primary -6, LYPLA2 counter 6, PAD4 FP inh 4, GSTO1 inh 0, LYPLA1 counter -1 and Fam108B inh 0.
`NC(=O)c1ccccc1Nc1nc(NCCO)nc(N2CCCC2)n1` gave PME-1 primary 0, LYPLA2 counter -1, PAD4 FP inh -4, GSTO1 inh 5, LYPLA1 counter 0 and Fam108B inh -3.
Screening O=C(CC1SC(N2CCCC2)=NC1=O)Nc1ccc(C(=O)N2CCN(c3cccc(Cl)c3)CC2)cc1 (centres undefined) returned PME-1 primary -2, LYPLA2 counter 30*, PAD4 FP inh -3, GSTO1 inh 9, LYPLA1 counter 0, Fam108B inh 0, LYPLA2 confirm 62* and LYPLA2 gel ABPP 38.
`COc1cc(C(=O)NCC(=O)NC(C)CCc2ccccc2)cc(OC)c1OC` (centres undefined) gave PME-1 primary 0, LYPLA2 counter 27*, PAD4 FP inh 3, GSTO1 inh -1, LYPLA1 counter 3, Fam108B inh -3 and LYPLA2 confirm -2.
`CCn1c(SCC(=O)Nc2ccc(F)cc2)nnc1C1CC1` gave PME-1 primary 11, LYPLA2 counter -3, PAD4 FP inh 0, GSTO1 inh 0, LYPLA1 counter -4 and Fam108B inh 3.
For COCCCNC(=O)C1Cc2cc(S(=O)(=O)N3CCCC3)ccc2N1C(C)=O (centres undefined) the results were PME-1 primary 2, LYPLA2 counter 3, PAD4 FP inh 6, GSTO1 inh -4, LYPLA1 counter 3 and Fam108B inh 1.
`COc1ccc(N2CCN(C(=O)c3ccc(N(C)S(=O)(=O)c4ccc(C)cc4)cc3)CC2)cc1` gave PME-1 primary -4, LYPLA2 counter 50*, PAD4 FP inh -3, GSTO1 inh 13, LYPLA1 counter 6, Fam108B inh -4, LYPLA2 confirm 55* and LYPLA2 gel ABPP 3.
O=[N+]([O-])c1ccc(-c2c(-c3ccccc3)ncc3cc(F)ccc23)cc1 was read as PME-1 primary 2, LYPLA2 counter -5, PAD4 FP inh 0 and LYPLA1 counter -1.
CC(C)(C)OC(=O)N1CCC(CC2CC(c3ccccc3)=NO2)(C(=O)NCc2ccccc2)CC1 (centres undefined) was read as PME-1 primary 5, LYPLA2 counter 3, PAD4 FP inh 0, GSTO1 inh 6, LYPLA1 counter 0 and Fam108B inh -1.
COc1ccc(N2CCN(C(=O)c3ccc(Br)cc3)CC2)c([N+](=O)[O-])c1 was read as PME-1 primary 3, LYPLA2 counter 48*, PAD4 FP inh -3, GSTO1 inh 6, LYPLA1 counter 3, Fam108B inh -1, LYPLA2 confirm 56* and LYPLA2 gel ABPP 20.
For CCCCn1c(=O)[nH]c2nc3cc(N)ccc3nc2c1=O the results were PME-1 primary 23, LYPLA2 counter 16, PAD4 FP inh 14, GSTO1 inh 25, LYPLA1 counter 8 and Fam108B inh 9.
Screening Cc1ccc(C(=O)N2CCC(C(=O)Nc3cccc([N+](=O)[O-])c3)CC2)cc1 returned PME-1 primary 0, LYPLA2 counter 32*, PAD4 FP inh 2, GSTO1 inh 0, LYPLA1 counter 6, Fam108B inh 2 and LYPLA2 confirm 17.
Screening COc1c(Cl)cc(C(=O)NN)cc1Cl returned PME-1 primary 3, LYPLA2 counter 6, PAD4 FP inh -5, GSTO1 inh -7, LYPLA1 counter 0 and Fam108B inh -1.
